Hits are enriched below; roughly 2.4% of the tested compounds scored in any of these assays.
Cruzain inh noDet = inhibitors of Trypanosoma cruzi cruzain without detergent; 2.3% of 200,000 active; purified cruzain, Z-FR-AMC fluorescence, no detergent; Potency, µM, for the others: max response, negative = inhibition, most hits filed as inhibitors; P25779;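 also: plate controls were enzyme without inhibitor for no effect and buffer without enzyme for full effect; nearly all actives have a fitted effect of over 40% in size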
Target sequence (P25779 123-467 limits assumed): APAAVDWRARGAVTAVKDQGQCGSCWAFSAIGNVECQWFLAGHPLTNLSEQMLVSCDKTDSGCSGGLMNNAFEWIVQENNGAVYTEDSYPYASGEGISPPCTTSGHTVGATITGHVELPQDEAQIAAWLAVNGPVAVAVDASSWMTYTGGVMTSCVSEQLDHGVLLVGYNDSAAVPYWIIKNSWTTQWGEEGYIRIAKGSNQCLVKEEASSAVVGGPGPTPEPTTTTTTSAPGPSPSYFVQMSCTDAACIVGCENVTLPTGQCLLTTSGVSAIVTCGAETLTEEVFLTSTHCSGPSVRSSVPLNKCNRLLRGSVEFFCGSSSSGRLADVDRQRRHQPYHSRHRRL
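Detergent-free condition (0.00005% Triton X-100) in acetate buffer pH 5.5 with DTT. 1.5 nM enzyme and compound were pre-mixed 15 min, then 2 uM Z-FR-AMC substrate added; reaction progress from fluorescence change between first and third reads (60 s).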
Cruzain Triton = cruzain (T. cruzi) inhibition with detergent; P25779; purified cruzain, Z-FR-AMC fluorescence, 0.01% Triton; Potency, µM, inactives show max response, negative = inhibition, usual class: inhibitors; 0.43% of 200,000 active;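 also: plate controls were neutral wells for no effect and buffer without enzyme for full effect; nearly all actives have a fitted effect of over 40% in size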
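Steps: dispense cruzain (1.5 nM final) in acetate buffer pH 5.5 with DTT and 0.01% Triton X-100; pin-transfer compounds; incubate 15 min RT; add Z-FR-AMC (2 uM final); read fluorescence every 30 s, using the 60 s intensity change.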
* marks the source's active call; other numbers are inactive results. Calls follow the shape of the dose curve; as a rule, active = well fitted curve in the direction sought with a large enough effect; inconclusive = small, poorly fitted or top-dose-only effect, or another doubt; inactive = no such curve, though single readings can be large; an effect the other way counts as inactive or inconclusive. Potency is read from the fitted curve at half-maximal effect.

Screening O=C(CNc1cccc2ccccc12)N/N=C/c1ccc([N+](=O)[O-])cc1 returned Cruzain inh noDet 4.5% and Cruzain Triton -3.0%.
`COc1ccc(OC)c(NC(=O)Cn2c(=O)cc(C)c3c(C)nn(-c4cccc(Cl)c4C)c32)c1` gave Cruzain inh noDet -2.0% and Cruzain Triton 7.1%.
For O=C(CSc1nc(-c2ccco2)nc2cc(=O)[nH]n12)Nc1ccc(F)cc1 the results were Cruzain inh noDet inconclusive and Cruzain Triton -5.3%.
`Cc1ccc(C(=O)COC(=O)CNC(=O)C(c2ccccc2)c2ccccc2)cc1[N+](=O)[O-]` gave Cruzain inh noDet -25.3% and Cruzain Triton -26.9%.
For COc1ccc2nc(N/C(N)=N/C(=S)Nc3ccc(C)c(C)c3)nc(C)c2c1 the results were Cruzain inh noDet 12.6µM* and Cruzain Triton -11.9%.
For CC(C)c1ccc(-c2c(C#N)c(N)nc(SCC(=O)N3CCCCC3)c2C#N)cc1 the results were Cruzain inh noDet 25.1µM* and Cruzain Triton 3.8%.
Screening CC(C)CCN1C(=O)c2ccccc2CC1(C)C(=O)NC1CCC(C)CC1 (stereo not given) returned Cruzain inh noDet 1.9% and Cruzain Triton 2.9%.
CCc1ccc(NS(=O)(=O)c2ccc3[nH]cc(C(=O)NCCc4ccccc4)c(=O)c3c2)cc1 was read as Cruzain inh noDet 7.94µM* and Cruzain Triton -1.2%.
CC(=O)N1c2c(cc(Br)cc2S(=O)(=O)Nc2ccc(OC(F)(F)F)cc2)CC1C (stereo not given) was read as Cruzain inh noDet 12.0% and Cruzain Triton -8.7%.
Screening CCOc1ccc(/C=C/c2nc(C#N)c(NCCCN(C)C)o2)cc1 returned Cruzain inh noDet inconclusive and Cruzain Triton -16.0%.
`Cn1nnnc1SCCNCc1ccc(OCc2ccc(Cl)cc2)cc1` gave Cruzain inh noDet -1.4% and Cruzain Triton -2.5%.
`CSc1nnc2c3cc(F)ccc3n(Cc3ccccc3)c2n1` gave Cruzain inh noDet -15.7% and Cruzain Triton -28.7%.
For Cc1cc(C)c2oc(C(=O)Nc3ccc(S(=O)(=O)N4CCCCC4)cc3)cc(=O)c2c1 the results were Cruzain inh noDet -5.7% and Cruzain Triton -0.7%.
CC(=O)c1ccc(NC(=O)c2ccc(-c3nc(COc4ccc(C)cc4)c(C)o3)cc2)cc1 was read as Cruzain inh noDet 1µM* and Cruzain Triton -2.9%.
Screening Cc1ccc(CNc2nc3ccccc3n3nnnc23)cc1 returned Cruzain inh noDet 31.6µM* and Cruzain Triton 2.3%.
`N#CCC(=N)N1CCN(c2ccc(Cl)cc2)CC1` gave Cruzain inh noDet 12.6µM* and Cruzain Triton -1.1%.
Screening COc1ccccc1CNc1cc(-c2ccccc2)nc2nncn12 returned Cruzain inh noDet -22.2% and Cruzain Triton -6.4%.
For CCOc1ccc(C(=O)c2c(N)c(-c3nc(-c4ccc(OCC)cc4)cs3)c3ccccn23)cc1 the results were Cruzain inh noDet -19.1% and Cruzain Triton -1.8%.
`Cc1ccccc1OCCC(=O)NCCc1ccc(S(N)(=O)=O)cc1` gave Cruzain inh noDet 9.3% and Cruzain Triton 0.2%.
Screening O=S(=O)(Nc1nc2ccc(S(=O)(=O)N3CCCC3)cc2s1)c1ccc(F)cc1 returned Cruzain inh noDet 15.8µM* and Cruzain Triton -9.0%.
For COc1ccc(N2C(=O)/C(=C/c3ccc([N+](=O)[O-])cc3)C=C2c2ccccc2)cc1 the results were Cruzain inh noDet 15.8µM* and Cruzain Triton -4.0%.
For COc1ccc(-c2nnc(-c3ccc(N)cc3)o2)cc1 the results were Cruzain inh noDet -17.3% and Cruzain Triton -4.6%.
Screening CCOC(=O)c1sc(N(Cc2ccccc2)C(=O)COC(=O)c2ccccc2O)nc1C returned Cruzain inh noDet -15.7% and Cruzain Triton -6.6%.
CCOc1ccc(NC(=O)Cc2ccc(NC(=O)N3CCCCc4ccccc43)cc2)cc1 was read as Cruzain inh noDet 2.4% and Cruzain Triton -2.9%.
Screening CCOc1ccccc1NC(=O)CN(C)S(=O)(=O)c1ccc2nc(C)sc2c1 returned Cruzain inh noDet inconclusive and Cruzain Triton -6.2%.
For O=c1cc(-c2ccccc2)c2ccc3c(c2o1)CN(Cc1ccccc1)CO3 the results were Cruzain inh noDet inconclusive and Cruzain Triton -25.3%.
`O=C(O)c1cccc(Cn2c(Cl)c(/C=N/NC(=O)c3ccccc3)sc2=O)c1` gave Cruzain inh noDet -16.2% and Cruzain Triton -3.1%.
Screening O=C(NC(=S)Nc1ccccc1O)c1ccc(-c2ccc(Cl)cc2)o1 returned Cruzain inh noDet 15.8µM* and Cruzain Triton 5.3%.
For O=C(Nc1c(Cl)cccc1Cl)c1cc(-c2cccc(O)c2)on1 the results were Cruzain inh noDet -3.1% and Cruzain Triton -11.4%.
COc1ccc(C2CC(c3ccccc3)=NN2C(=O)COC(=O)c2cccc(S(=O)(=O)N(C)C)c2)cc1 (stereo not given) was read as Cruzain inh noDet inconclusive and Cruzain Triton 3.6%.
Screening Cc1cccn2c(=O)c(C(=O)NCCc3ccc(S(N)(=O)=O)cc3)c(O)nc12 returned Cruzain inh noDet -13.5% and Cruzain Triton -14.0%.
`CCOc1ccc(NC(=O)CSc2nc(C)c(C(=O)Nc3ccccc3)c(-c3ccc(Cl)cc3)c2C#N)cc1` gave Cruzain inh noDet -21.0% and Cruzain Triton -4.3%.
For O=C1CSC(=S)N1/N=C/C=C/c1ccccc1 the results were Cruzain inh noDet 31.6µM* and Cruzain Triton inconclusive.
O=S(=O)(c1ccccc1)c1nc(-c2cccc(Cl)c2)oc1NCc1ccccc1 was read as Cruzain inh noDet 9.4% and Cruzain Triton 0.3%.
Screening COc1ccc(C2=CSC3=C(C(=O)c4cccc(S(=O)(=O)N(C)C)c4)CCN23)cc1 returned Cruzain inh noDet 25.1µM* and Cruzain Triton -7.6%.
COc1cc(NC(=O)COC(=O)CNS(=O)(=O)c2ccc(F)c(F)c2F)cc(OC)c1 was read as Cruzain inh noDet 25.1µM* and Cruzain Triton 28.2µM*.
`CCOC(=O)C1CCCN(c2cc(C)nc3c(-c4ccccc4OC)c(C)nn23)C1` (stereo not given) gave Cruzain inh noDet -1.7% and Cruzain Triton -4.1%.
Screening O=C(COC(=O)c1cc(-c2cccs2)nc2ccccc12)NCc1ccco1 returned Cruzain inh noDet 2.8% and Cruzain Triton 25.1µM*.
O=C(Nc1cccc(C(F)(F)F)c1)C1CCN(c2nnc(-n3cccc3)s2)CC1 was read as Cruzain inh noDet -7.3% and Cruzain Triton -10.1%.
Cc1cc(N2C(=O)C(O)=C(C(=O)c3ccc(C)o3)C2c2cccs2)no1 (stereo not given) was read as Cruzain inh noDet -8.1% and Cruzain Triton 3.2%.
For CSCC[C@H](NC(=O)OCc1ccccc1)C(=O)O the results were Cruzain inh noDet -0.6% and Cruzain Triton -1.5%.
Screening O=[N+]([O-])c1ccc(CCNc2cccc3ccccc23)c([N+](=O)[O-])c1 returned Cruzain inh noDet 25.1µM* and Cruzain Triton -0.9%.
Screening COC1OC2COC(c3ccccc3)OC2C(O)C1O (stereo not given) returned Cruzain inh noDet 6.5% and Cruzain Triton -2.3%.
Cc1nn(CC(=O)NCc2ccccc2Cl)c(=O)c2cccn12 was read as Cruzain inh noDet 0.0% and Cruzain Triton -9.2%.
Screening CSc1cccc(NC(=O)c2ccc3c(c2)c(C)c(C)n3Cc2ccc(F)cc2)c1 returned Cruzain inh noDet 15.8µM* and Cruzain Triton 3.2%.
Screening CCn1c(CNC(=O)c2ccc(OC)cc2)nnc1SCC(=O)Nc1ccc(OC)cc1 returned Cruzain inh noDet -4.2% and Cruzain Triton 1.8%.
For O=C(Nc1nnc(SCc2ccc(F)cc2)s1)c1ccco1 the results were Cruzain inh noDet -17.2% and Cruzain Triton 1.5%.
`O=C(NC(=S)Nc1cccc(Cl)c1N1CCCCC1)c1ccc2c(c1)OCCO2` gave Cruzain inh noDet 12.6µM* and Cruzain Triton -1.1%.
Screening CCN(CC)CCCNC(=O)C1CCN(S(=O)(=O)CC)CC1 returned Cruzain inh noDet -2.7% and Cruzain Triton 0.1%.
`COc1ccc(C(=O)N2CCC[C@@]3(CCN(C(=O)Nc4cccc(C#N)c4)C3)C2)cc1` gave Cruzain inh noDet 0.9% and Cruzain Triton 0.1%.

Source: PubChem (National Center for Advancing Translational Sciences (NCATS))
